Test [1] has as its system Escherichia coli Nissle 1917. Nature of the test: area under OmniLog respiration curve over 48 h (OmniLog units x h); higher = more growth / nutrient utilisation; extreme values may be limits of the assay. To be noted: incubation: 48 h, 37 °C.
The test system of test [2] is Escherichia coli Nissle 1917. Nature of the test: DuctApe activity index of respiration/growth curve (0 no growth to 9 maximum) (index 0-9); higher = more growth / nutrient utilisation, active = 3 or more; extreme values may be limits of the assay. Particulars: incubation: 48 h, 37 °C.
Setting [3] is: nutrient role: C-Source, amino acid.
The mark [4] stands for this setting: nutrient role: sole nitrogen source (pyruvate carbon).
[5] abbreviates: nutrient role: C-Source, carbohydrate.
The mark [6] stands for this setting: nutrient role: sole phosphorus source (pyruvate carbon).
Where [7] appears, read: nutrient role: sole sulfur source (pyruvate carbon).
Setting [8] is: nutrient role: C-Source, carboxylic acid.

± gives the standard deviation of the averaged measurements.
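Wherever DuctApe activity index of respiration/growth curve (0 no growth to 9 maximum) is given: biolog PM4 phosphorus and sulfur plates, tetrazolium violet dye reduction read in the OmniLog every 15 min, kinetic curves scored by DuctApe, each plate run in triplicate.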

Regarding `N[C@H](CC(=O)O)C(=O)O` [D-Aspartic acid], the “area under OmniLog respiration curve” value in test [1] (setting [3]) is 48 ± 53; in test [1] (setting [4]), 4.72. Also, the DuctApe activity index was 0.667 (inactive) in test [2] (setting [3]) and 0 (inactive) in test [2] (setting [4]).

Consider `CC(=O)N[C@@H](CCC(=O)O)C(=O)O` [N-Acetyl-L-Glutamic acid], for which the “area under OmniLog respiration curve” value in test [1] (setting [3]) and in test [1] (setting [4]) was 4.72 each time. The DuctApe activity index in test [2] (setting [3]) and in test [2] (setting [4]) was 0 (inactive) throughout.

For `O=P(O)(O)OC[C@H](O)CO` (racemic) [DL-a-Glycerol Phosphate], the entries for the “area under OmniLog respiration curve” value in test [1] (setting [5]) and in test [1] (setting [6]) were 7910 ± 780 and 9010 ± 860, respectively. Besides, the DuctApe activity index in test [2] (setting [5]) is 7.67 (active); in test [2] (setting [6]) it was 8.67 (active).

Consider `C[C@H](N)C(=O)O` [L-Alanine], for which the “area under OmniLog respiration curve” value in test [1] (setting [3]) came out at 8160 ± 580; in test [1] (setting [4]), 7330 ± 1200. For the same compound, the DuctApe activity index in test [2] (setting [3]) and in test [2] (setting [4]) was 8 (active) throughout.

Take `NCC(=O)N[C@@H](CCC(=O)O)C(=O)O`: the “area under OmniLog respiration curve” value in test [1] (setting [3]) worked out at 7660 ± 620; in test [1] (setting [4]), 7640 ± 1700. Also, the DuctApe activity index was 7.67 (active) in test [2] (setting [3]) and 8 (active) in test [2] (setting [4]).

In the case of `CSCC[C@H](NC(=O)CN)C(=O)O`, the “area under OmniLog respiration curve” value in test [1] (setting [4]) came to 5710 ± 1300; in test [1] (setting [7]) it was 5820 ± 90. Further, the DuctApe activity index in test [2] (setting [4]) and in test [2] (setting [7]) was 7 (active) throughout.

Consider `CC(=O)N[C@@H]1[C@@H](O)[C@H](O)[C@@H](CO)O[C@@H]1O` [N-Acetyl-D-Glucosamine], for which the “area under OmniLog respiration curve” value turned out to be 7820 ± 520 in test [1] (setting [5]) and 1070 ± 1100 in test [1] (setting [4]). In addition, the DuctApe activity index was 8 (active) in test [2] (setting [5]) and 2.33 (inactive) in test [2] (setting [4]).

As to `CC(=O)N[C@H]1C(O)O[C@H](CO)[C@H](O)[C@@H]1O` (stereo partly drawn) [N-Acetyl-D-Galactosamine], the “area under OmniLog respiration curve” value was 8120 ± 580 in test [1] (setting [5]) and 992 ± 1000 in test [1] (setting [4]). For the same compound, the DuctApe activity index in test [2] (setting [5]) is 8 (active); in test [2] (setting [4]) it was 2.33 (inactive).

On to `CC(=O)N[C@@H]1C(O)O[C@H](CO)[C@@H](O)[C@@H]1O` (stereo partly drawn) [N-Acetyl-D-Mannosamine], for which the “area under OmniLog respiration curve” value in test [1] (setting [5]) amounted to 7300 ± 450; in test [1] (setting [4]), 1040 ± 740. For the same compound, the figures for the DuctApe activity index in test [2] (setting [5]) and in test [2] (setting [4]) were 7.67 (active) and 2.33 (inactive), respectively.

As for `N[C@@H](Cc1ccccc1)C(=O)O` [L-Phenylalanine], the “area under OmniLog respiration curve” value is 8.61 ± 5.9 in test [1] (setting [3]) and 4290 ± 1100 in test [1] (setting [4]). Moreover, the results for the DuctApe activity index in test [2] (setting [3]) and in test [2] (setting [4]) were 0 (inactive) and 6 (active), respectively.

`C[C@H](N)C(=O)NCC(=O)O`: the “area under OmniLog respiration curve” value stood at 7280 ± 620 in test [1] (setting [3]) and 8020 ± 1200 in test [1] (setting [4]). In addition, the DuctApe activity index in test [2] (setting [3]) was 7.67 (active); in test [2] (setting [4]), 8 (active).

For `NCCCC(=O)O` [g-Amino-N-Butyric acid], the “area under OmniLog respiration curve” value was 4.72 in test [1] (setting [8]) and 2000 ± 1100 in test [1] (setting [4]). Also, the figures for the DuctApe activity index in test [2] (setting [8]) and in test [2] (setting [4]) were 0 (inactive) and 4 (active), respectively.

In the case of `NCCC[C@H](N)C(=O)O` [L-Ornithine], the “area under OmniLog respiration curve” value in test [1] (setting [3]) was 34.5 ± 27; in test [1] (setting [4]), 2670 ± 1300. For the same compound, the DuctApe activity index in test [2] (setting [3]) was 0 (inactive); in test [2] (setting [4]), 4 (active).

In the case of `O=C[C@H](O)[C@@H](O)[C@H](O)[C@H](O)COP(=O)(O)O` [D-Glucose-6-Phosphate], the “area under OmniLog respiration curve” value in test [1] (setting [5]) was 10100 ± 940; in test [1] (setting [6]), 8680 ± 490. Also, the DuctApe activity index in test [2] (setting [5]) was 9 (active); in test [2] (setting [6]), 8.67 (active).

In the case of `N[C@@H](CCC(=O)O)C(=O)O` [L-Glutamic acid], the “area under OmniLog respiration curve” value in test [1] (setting [3]) was 7390 ± 830; in test [1] (setting [4]), 7860 ± 1300. Besides, the DuctApe activity index in test [2] (setting [3]) is 7.67 (active); in test [2] (setting [4]), 8 (active).

With `CC(N)=O` [Acetamide], the “area under OmniLog respiration curve” value in test [1] (nutrient role: C-Source, amide) was 9.31 ± 7.2; in test [1] (setting [4]), 26.4 ± 38. In addition, the DuctApe activity index in test [2] (nutrient role: C-Source, amide) was 0 (inactive); in test [2] (setting [4]) it was 0 (inactive).

With `N[C@@H](CCO)C(=O)O` [L-Homoserine], the “area under OmniLog respiration curve” value in test [1] (setting [3]) was determined as 4.72; in test [1] (setting [4]), 546 ± 600. Also, the results for the DuctApe activity index in test [2] (setting [3]) and in test [2] (setting [4]) were 0 (inactive) and 1.33 (inactive), respectively.

As to `O=c1ccn([C@@H]2O[C@H](CO)[C@@H](O)[C@H]2O)c(=O)[nH]1` [Uridine], the “area under OmniLog respiration curve” value in test [1] (setting [5]) is 9200 ± 570; in test [1] (setting [4]), 8.86 ± 7.2. Further, the DuctApe activity index in test [2] (setting [5]) is 8.67 (active); in test [2] (setting [4]), 0 (inactive).

`CC[C@H](C)[C@H](N)C(=O)O` [L-Isoleucine]: the “area under OmniLog respiration curve” value is 11.5 ± 6.6 in test [1] (setting [3]) and 64.6 ± 81 in test [1] (setting [4]). The DuctApe activity index in test [2] (setting [3]) is 0 (inactive); in test [2] (setting [4]), 1 (inactive).

With `N=C(N)NCCC[C@H](N)C(=O)O` [L-Arginine], the “area under OmniLog respiration curve” value amounted to 4.72 in test [1] (setting [3]) and 7500 ± 1400 in test [1] (setting [4]). In addition, the DuctApe activity index in test [2] (setting [3]) was 0 (inactive); in test [2] (setting [4]), 8 (active).

Consider `Cc1cn([C@H]2C[C@H](O)[C@@H](CO)O2)c(=O)[nH]c1=O` [Thymidine], for which the “area under OmniLog respiration curve” value in test [1] (setting [5]) was 9560 ± 710; in test [1] (setting [4]), 4.72. The results for the DuctApe activity index in test [2] (setting [5]) and in test [2] (setting [4]) were 8.67 (active) and 0 (inactive), respectively.

On to `NC(=O)C[C@H](N)C(=O)O` [L-Asparagine], for which the “area under OmniLog respiration curve” value came out at 8660 ± 760 in test [1] (setting [3]) and 8770 ± 1400 in test [1] (setting [4]). In addition, the DuctApe activity index in test [2] (setting [3]) and in test [2] (setting [4]) was 8.67 (active) each time.

As to `NCC(=O)O` [Glycine], the “area under OmniLog respiration curve” value in test [1] (setting [3]) is 4.72; in test [1] (setting [4]), 4420 ± 1100. The DuctApe activity index is 0 (inactive) in test [2] (setting [3]) and 6 (active) in test [2] (setting [4]).

With `N[C@H]1C(O)O[C@H](CO)[C@@H](O)[C@@H]1O` (stereo partly drawn) [D-Glucosamine], the “area under OmniLog respiration curve” value in test [1] (setting [5]) is 8060 ± 400; in test [1] (setting [4]), 2180 ± 1100. The DuctApe activity index was 8 (active) in test [2] (setting [5]) and 3.33 (active) in test [2] (setting [4]).

As for `N[C@@H](CC(=O)O)C(=O)O` [L-Aspartic acid], the “area under OmniLog respiration curve” value in test [1] (setting [3]) amounted to 8900 ± 710; in test [1] (setting [4]) it was 8720 ± 1400. Also, the DuctApe activity index in test [2] (setting [3]) was 8.67 (active); in test [2] (setting [4]) it was 8.33 (active).

Consider `O=C(O)[C@@H]1CCCN1` [L-Proline], for which the entries for the “area under OmniLog respiration curve” value in test [1] (setting [3]) and in test [1] (setting [4]) were 8520 ± 530 and 4840 ± 1100, respectively. Besides, the DuctApe activity index is 8.67 (active) in test [2] (setting [3]) and 6 (active) in test [2] (setting [4]).

As to `N[C@@H](CS)C(=O)O` [L-Cysteine], the “area under OmniLog respiration curve” value in test [1] (setting [4]) amounted to 9700 ± 1400; in test [1] (setting [7]), 7230 ± 260. Further, the DuctApe activity index in test [2] (setting [4]) is 8.67 (active); in test [2] (setting [7]) it was 7.33 (active).

Regarding `CC(C)C[C@H](N)C(=O)O` [L-Leucine], the “area under OmniLog respiration curve” value is 15.5 ± 9.5 in test [1] (setting [3]) and 804 ± 870 in test [1] (setting [4]). The DuctApe activity index is 0 (inactive) in test [2] (setting [3]) and 1.33 (inactive) in test [2] (setting [4]).

The values above are taken from the supplement of paper PMC9801561.
